What was measured:
Conditions in all cases: concentration: 1 μM, replicates: in singlicate; n = 1
CSK = test system: CSK
CSNK1A1L = test system: CSNK1A1L
CSNK1A1 = test system: CSNK1A1
CSNK1D = test system: CSNK1D
CSNK1E = test system: CSNK1E
CSNK1G1 = test system: CSNK1G1
CSNK1G2 = test system: CSNK1G2
CSNK1G3 = test system: CSNK1G3
CSNK2A1 = test system: CSNK2A1
CSNK2A2 = test system: CSNK2A2
CTK = test system: T1, CTK
T1 construct: gene MATK

DAPK1 = test system: DAPK1
DAPK2 = test system: DAPK2
DAPK3 = test system: DAPK3
DCAMKL1 = test system: T2, DCAMKL1
T2 construct: gene DCLK1

DCAMKL2 = test system: T3, DCAMKL2
T3 construct: gene DCLK2

DCAMKL3 = test system: T4, DCAMKL3
T4 construct: gene DCLK3

DDR1 = test system: DDR1
DDR2 = test system: DDR2
DLK = test system: T5, DLK
T5 construct: gene MAP3K12
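Also: KINOMEscan kinase panel screen.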

SMILES: CNc1nc(-c2ccc3c(N)n[nH]c3c2)cc(N2C[C@@H](C(=O)NC3CCCCC3)OC[C@H]2C)n1 [GSK2375584]
- %Inh (CSK): 1%
- %Inh (CSNK1A1L): 16%
- %Inh (CSNK1A1): 66%
- %Inh (CSNK1D): 41%
- %Inh (CSNK1E): 38%
- %Inh (CSNK1G1): 2%
- %Inh (CSNK1G2): 4%
- %Inh (CSNK1G3): 26%
- %Inh (CSNK2A1): 1%
- %Inh (CSNK2A2): 8%
- %Inh (CTK): 0%
- %Inh (DAPK1): 26%
- %Inh (DAPK2): 34%
- %Inh (DAPK3): 40%
- %Inh (DCAMKL1): 24%
- %Inh (DCAMKL2): 0%
- %Inh (DCAMKL3): 31%
- %Inh (DDR1): 15%
- %Inh (DDR2): 36%
- %Inh (DLK): 37%

SMILES: COc1cc2ncnc(Nc3cccc(Br)c3)c2cc1OC.Cl [GI230329]
- %Inh (CSK): 0%
- %Inh (CSNK1A1L): 10%
- %Inh (CSNK1A1): 0%
- %Inh (CSNK1D): 0%
- %Inh (CSNK1E): 31%
- %Inh (CSNK1G1): 12%
- %Inh (CSNK1G2): 0%
- %Inh (CSNK1G3): 26%
- %Inh (CSNK2A1): 8%
- %Inh (CSNK2A2): 0%
- %Inh (CTK): 0%
- %Inh (DAPK1): 0%
- %Inh (DAPK2): 0%
- %Inh (DAPK3): 9%
- %Inh (DCAMKL1): 25%
- %Inh (DCAMKL2): 0%
- %Inh (DCAMKL3): 10%
- %Inh (DDR1): 63%
- %Inh (DDR2): 43%
- %Inh (DLK): 39%

SMILES: Cc1ccc(NC(=O)Nc2ccccc2)cc1-c1ccc(C(=O)Nc2ccncc2)cc1 [GSK1398471]
- %Inh (CSK): 2%
- %Inh (CSNK1A1L): 0%
- %Inh (CSNK1A1): 0%
- %Inh (CSNK1D): 13%
- %Inh (CSNK1E): 24%
- %Inh (CSNK1G1): 11%
- %Inh (CSNK1G2): 13%
- %Inh (CSNK1G3): 29%
- %Inh (CSNK2A1): 6%
- %Inh (CSNK2A2): 7%
- %Inh (CTK): 0%
- %Inh (DAPK1): 3%
- %Inh (DAPK2): 3%
- %Inh (DAPK3): 9%
- %Inh (DCAMKL1): 10%
- %Inh (DCAMKL2): 0%
- %Inh (DCAMKL3): 24%
- %Inh (DDR1): 95%
- %Inh (DDR2): 38%
- %Inh (DLK): 9%

SMILES: COc1ccc2cc(-c3nc(-c4ccccc4C(C)C)[nH]c3-c3ccncc3)ccc2c1 [SB-660566]
- %Inh (CSK): 0%
- %Inh (CSNK1A1L): 20%
- %Inh (CSNK1A1): 0%
- %Inh (CSNK1D): 22%
- %Inh (CSNK1E): 34%
- %Inh (CSNK1G1): 10%
- %Inh (CSNK1G2): 0%
- %Inh (CSNK1G3): 0%
- %Inh (CSNK2A1): 0%
- %Inh (CSNK2A2): 2%
- %Inh (CTK): 0%
- %Inh (DAPK1): 0%
- %Inh (DAPK2): 0%
- %Inh (DAPK3): 8%
- %Inh (DCAMKL1): 1%
- %Inh (DCAMKL2): 0%
- %Inh (DCAMKL3): 23%
- %Inh (DDR1): 90.5%
- %Inh (DDR2): 6%
- %Inh (DLK): 18%

SMILES: CN1c2ccc(-c3ccc(C(N)=O)cc3)cc2-c2[nH]ncc2S1(=O)=O
- %Inh (CSK): 0%
- %Inh (CSNK1A1L): 0%
- %Inh (CSNK1A1): 3%
- %Inh (CSNK1D): 1%
- %Inh (CSNK1E): 1%
- %Inh (CSNK1G1): 0%
- %Inh (CSNK1G2): 0%
- %Inh (CSNK1G3): 0%
- %Inh (CSNK2A1): 0%
- %Inh (CSNK2A2): 1%
- %Inh (CTK): 0%
- %Inh (DAPK1): 54%
- %Inh (DAPK2): 18%
- %Inh (DAPK3): 26%
- %Inh (DCAMKL1): 7%
- %Inh (DCAMKL2): 0%
- %Inh (DCAMKL3): 0%
- %Inh (DDR1): 0%
- %Inh (DDR2): 28%
- %Inh (DLK): 0%

SMILES: Cc1ccc(-c2nc(Nc3ccncc3)c3ccccc3n2)s1 [GSK189015]
- %Inh (CSK): 0%
- %Inh (CSNK1A1L): 13%
- %Inh (CSNK1A1): 24%
- %Inh (CSNK1D): 33%
- %Inh (CSNK1E): 22%
- %Inh (CSNK1G1): 14%
- %Inh (CSNK1G2): 12%
- %Inh (CSNK1G3): 35%
- %Inh (CSNK2A1): 27%
- %Inh (CSNK2A2): 30%
- %Inh (CTK): 8%
- %Inh (DAPK1): 11%
- %Inh (DAPK2): 0%
- %Inh (DAPK3): 10%
- %Inh (DCAMKL1): 17%
- %Inh (DCAMKL2): 30%
- %Inh (DCAMKL3): 15%
- %Inh (DDR1): 61%
- %Inh (DDR2): 2%
- %Inh (DLK): 0%

SMILES: Cc1ccc(NC(=O)Nc2ccc(Cl)cc2)cc1-c1ccc(C(=O)Nc2ccncc2)cc1 [GSK1398472]
- %Inh (CSK): 0%
- %Inh (CSNK1A1L): 1%
- %Inh (CSNK1A1): 0%
- %Inh (CSNK1D): 6%
- %Inh (CSNK1E): 26%
- %Inh (CSNK1G1): 2%
- %Inh (CSNK1G2): 7%
- %Inh (CSNK1G3): 36%
- %Inh (CSNK2A1): 0%
- %Inh (CSNK2A2): 0%
- %Inh (CTK): 0%
- %Inh (DAPK1): 16%
- %Inh (DAPK2): 0%
- %Inh (DAPK3): 15%
- %Inh (DCAMKL1): 18%
- %Inh (DCAMKL2): 0%
- %Inh (DCAMKL3): 0%
- %Inh (DDR1): 99.8%
- %Inh (DDR2): 64%
- %Inh (DLK): 0%

SMILES: Cn1cncc1-c1cc2c(Nc3ccc(OCc4ccccc4)cc3)ncnc2cn1 [GW281179]
- %Inh (CSK): 4%
- %Inh (CSNK1A1L): 4%
- %Inh (CSNK1A1): 0%
- %Inh (CSNK1D): 19%
- %Inh (CSNK1E): 24%
- %Inh (CSNK1G1): 9%
- %Inh (CSNK1G2): 0%
- %Inh (CSNK1G3): 24%
- %Inh (CSNK2A1): 0%
- %Inh (CSNK2A2): 9%
- %Inh (CTK): 0%
- %Inh (DAPK1): 0%
- %Inh (DAPK2): 0%
- %Inh (DAPK3): 7%
- %Inh (DCAMKL1): 20%
- %Inh (DCAMKL2): 14%
- %Inh (DCAMKL3): 0%
- %Inh (DDR1): 9%
- %Inh (DDR2): 0%
- %Inh (DLK): 27%

SMILES: O=c1cc(N2CCOCC2)nc2n(Cc3cccc(Cl)c3Cl)c3ccccc3n12 [GSK2299009]
- %Inh (CSK): 21%
- %Inh (CSNK1A1L): 11%
- %Inh (CSNK1A1): 0%
- %Inh (CSNK1D): 19%
- %Inh (CSNK1E): 41%
- %Inh (CSNK1G1): 8%
- %Inh (CSNK1G2): 0%
- %Inh (CSNK1G3): 17%
- %Inh (CSNK2A1): 11%
- %Inh (CSNK2A2): 31%
- %Inh (CTK): 0%
- %Inh (DAPK1): 13%
- %Inh (DAPK2): 0%
- %Inh (DAPK3): 11%
- %Inh (DCAMKL1): 12%
- %Inh (DCAMKL2): 7%
- %Inh (DCAMKL3): 10%
- %Inh (DDR1): 22%
- %Inh (DDR2): 0%
- %Inh (DLK): 0%

SMILES: Cn1cncc1C(=O)NC1CCN(c2ccnc(Nc3ccc(F)cc3)n2)C1 (stereo not shown) [GSK1379717]
- %Inh (CSK): 9%
- %Inh (CSNK1A1L): 0%
- %Inh (CSNK1A1): 0%
- %Inh (CSNK1D): 0%
- %Inh (CSNK1E): 0%
- %Inh (CSNK1G1): 0%
- %Inh (CSNK1G2): 0%
- %Inh (CSNK1G3): 17%
- %Inh (CSNK2A1): 0%
- %Inh (CSNK2A2): 0%
- %Inh (CTK): 0%
- %Inh (DAPK1): 13%
- %Inh (DAPK2): 0%
- %Inh (DAPK3): 5%
- %Inh (DCAMKL1): 0%
- %Inh (DCAMKL2): 0%
- %Inh (DCAMKL3): 0%
- %Inh (DDR1): 7%
- %Inh (DDR2): 0%
- %Inh (DLK): 0%

SMILES: O=c1cc(N2CCOCC2)nc2n(Cc3ccccc3F)ccn12 [GSK2297428]
- %Inh (CSK): 0%
- %Inh (CSNK1A1L): 0%
- %Inh (CSNK1A1): 28%
- %Inh (CSNK1D): 25%
- %Inh (CSNK1E): 33%
- %Inh (CSNK1G1): 9%
- %Inh (CSNK1G2): 0%
- %Inh (CSNK1G3): 28%
- %Inh (CSNK2A1): 0%
- %Inh (CSNK2A2): 0%
- %Inh (CTK): 0%
- %Inh (DAPK1): 0%
- %Inh (DAPK2): 0%
- %Inh (DAPK3): 13%
- %Inh (DCAMKL1): 57%
- %Inh (DCAMKL2): 0%
- %Inh (DCAMKL3): 3%
- %Inh (DDR1): 10%
- %Inh (DDR2): 0%
- %Inh (DLK): 0%
